The campaign covered roughly 320,000 compounds. About 3,300 (1%) were called active. The sample as a whole holds a higher share of actives than the screen did. A number with no mark means an inactive call.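 How the source made its calls: active means every valid replicate shows activation above 250% relative to neutral control wells; inactive means the rest, any valid replicate at or below 250%.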
Assay: restored growth of temperature-sensitive Mot1-301 yeast – S. cerevisiae, ATP luminescence, 38.5C, SUMOylation pathway inhibitor project, primary screen (AID 2716);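 further: OY570 slx delta 5 strain wells were the positive control but not used for scaling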
Settings: S. cerevisiae Mot1-301 growth rescue, at 18.8 µM, hits give high values, percent above DMSO median, 100 means doubled

| Compound | growth rescue |
| --- | --- |
| CCOc1ccc2nc(N(CCN(C)C)C(=O)c3ccc4ccccc4c3)sc2c1 | 74.9% |
| COc1c(C)cc(C(=O)C2CCCN(S(=O)(=O)c3c(C)noc3C)C2)cc1C (stereo not given) | -5.92% |
| O=C(NN1C(=O)C2C3C=CC(C3)C2C1=O)c1ccco1 (stereo not given) | -6.66% |
| COc1cccc(OC)c1C(=O)Nc1ccc(Cc2ccncc2)cc1 | 12.2% |
| Cc1ccc(N2C(=O)C3N=NN(CC(=O)N4N=C(c5cccc6ccccc56)CC4c4ccccc4)C3C2=O)cc1 (stereo not given) | 376% (active) |
| CCOCCCNCc1ccc(OCc2ccc(F)cc2)c(OC)c1 | 445% (active) |
| CC1CN(C(=S)Nc2ccc(S(N)(=O)=O)cc2)CC(C)O1 (stereo not given) | -5.04% |
| CC1=NC2(CCCc3c2no[n+]3[O-])N(O)C1(C)C (stereo not given) | 465% (active) |
| CC(=O)N1CCN(S(=O)(=O)c2c(F)cc(F)c(Cl)c2F)CC1 | 9.01% |
| COc1ccc(CNS(=O)(=O)c2ccc(NC(=O)N3CCCCC3)cc2)cc1 | 1.4% |
| COC(=O)CCCC1=CC2=CC(=O)C(C)(OC(=O)c3cccs3)C(=O)C2=CN1CC1CC1 (stereo not given) | 414% |
| COc1cccc(NC(=O)CC2C(=O)NCCN2C(=S)Nc2ccc(F)cc2)c1 (stereo not given) | 3.83% |
| O=C(c1ccccc1)N1CCN(C(=O)c2cc3nc(-c4ccccc4)cc(C(F)(F)F)n3n2)CC1 | -13.8% |
| COc1cc(OC)cc(C(=O)NCCCn2ccnc2)c1 | 0.871% |
| O=C1CCC/C(=N\NC(=O)NC2CCCCC2)C1 | -14.5% |
| CCN(CC)CCCNC(=O)c1cc2c(=O)[nH]c3ccc(C)cc3c2s1 | 6.48% |
| COCc1c(C(=O)N/N=C\c2cccnc2)nnn1-c1nonc1N | 0.433% |
| CC1C(=O)N2CCCc3cc(S(=O)(=O)NCc4ccc(F)cc4)cc1c32 (stereo not given) | -4.02% |
| CCn1c(SCC(=O)N/N=C/c2ccccc2OCC(=O)O)nnc1-c1ccc(C(C)(C)C)cc1 | 746% (active) |
| Cc1cccn2c(=O)c3cc(C(=O)NCCN4CCOCC4)c(=N)n(Cc4cccnc4)c3nc12 | -5.56% |
| CCCCC1=CC2=CC(=O)C(C)(OC(=O)CC)C(=O)C2=CN1CCCOC(C)C (stereo not given) | 499% (active) |
| Cc1ccc(C(=O)N/C(=C\c2ccc(F)cc2)C(=O)NCCN2CCOCC2)cc1 | 49.4% |
| Cc1cc(NC(=O)CSCC(=O)NC(C)c2ccccc2)no1 (stereo not given) | 4.77% |
| CCOC(=O)C(NC(C)=O)C(=O)Nc1ccc(OC)cc1 (stereo not given) | 5.5% |

| Compound | growth rescue |
| --- | --- |
| O=C(c1ccc(F)cc1)c1c[nH]c(C(=O)NCc2cccnc2)c1 | -16% |
| CCOc1ccc(C(C)C)cc1S(=O)(=O)n1nc(C)cc1C | -14.9% |
| Cn1c(=O)c2c(SCC(=O)NCC3CCCO3)nc(CC(C)(C)C)nc2n(C)c1=O (stereo not given) | 4.63% |
| Cc1ccc(NC(=O)[C@H](Cc2ccccc2)NC(=O)C2CCNCC2)cc1 | 2.72% |
| O=C1OCC2=C1C(c1ccccc1)CC(=O)N2c1cccc(F)c1 (stereo not given) | 4.11% |
| Cc1ccsc1C1C(C#N)=C(N)OC2=C1C(=O)CC(C)C2 (stereo not given) | -1.54% |
| COc1ccc(OC)c(C(=O)NC(CC(N)=O)c2ccc(N3CCC(N4CCCCC4)CC3)c([N+](=O)[O-])c2)c1 (stereo not given) | -11.8% |
| CC1CC2=C(CC1/C=N/NC(N)=S)C(C)(C)CCC2 (stereo not given) | 94.7% |
| NNC(=O)CNC(c1ccccc1)c1cc(Cl)ccc1NC(=O)c1ccccc1 (stereo not given) | -0.491% |
| O=C(CSc1nnc(-c2ccccn2)n1-c1ccccc1)Nc1ccc2c(c1)OCO2 | 354% (active) |
| COCCNC(=O)C(c1ccc(O)cc1)N(C(=O)CCC(=O)Nc1nccs1)c1ccc(C)cc1 (stereo not given) | -11.3% |
| COc1cc(CC(=O)N2CCC(n3nccc3NC(=O)C3CC3)CC2)cc(OC)c1OC | 7.3% |
| O=C(/C=C/c1ccco1)NC(=S)N1CCCCC1 | -4.55% |
| Cc1ccc(CC2CC(=O)N(c3cc(C)ccc3C)C2=O)cc1 (stereo not given) | -12% |
| COc1cccc(CN(C)CC2CCCN(CCc3ccc(Cl)cc3)C2)c1OC (stereo not given) | 535% (active) |
| Cc1ccc(S(=O)(=O)N2[C@@H](c3ccc(Br)cc3)C(C(=O)O)=C[C@H]2CC2CCCC2)cc1 | 800% (active) |
| Cc1ccc(NC(=O)CSc2nnc(CNC(=O)c3ccccc3F)o2)cc1 | 3.58% |
| NC(=O)C1CCN(C(=O)COc2ccc3c4c(c(=O)oc3c2)CCC4)CC1 | 296% (active) |
| CCc1cc(=O)oc2cc(C)cc(OC(C)C(=O)O)c12 (stereo not given) | -0.434% |
| COc1ccc(CCNC(=O)CC2SC(=Nc3cc(C)cc(C)c3)NC2=O)cc1OC (stereo not given) | 308% |
| CN(C)CCCN(Cc1cc2cc3c(cc2[nH]c1=O)OCCO3)C(=O)NC1CCCCC1 | 4.3% |
| Fc1ccccc1-c1cc2cc3c(cc2cn1)OCO3 | 579% (active) |
| COc1cc(CO)ccc1OCC(=O)Nc1cccc2ccccc12 | 314% (active) |
| CN1CCN(C(=O)c2ccc(-c3ccc(Br)cc3)o2)CC1 | 14% |

| Compound | growth rescue |
| --- | --- |
| CCNC(=O)CC1C(=O)N(c2ccc(F)cc2)C(=O)N1Cc1cccs1 (stereo not given) | -6.29% |
| CCOC(=O)CCc1c(C)c(C#N)c2[nH]c3ccccc3n2c1=O | -0.685% |
| COc1ccc(NC(=O)CSc2nnc(-c3cccs3)n2Cc2ccco2)cc1OC | 22.9% |
| O=C(O)Cc1ccc(NCc2ccccc2Cl)cc1 | 67.5% |
| [O-][n+]1ccc(OCc2ccccc2)cc1 | -10% |
| COC(=O)Cn1cc(/C=C/[N+](=O)[O-])c2ccccc21 | 5.69% |
| COCCn1c(Cc2cccn2C)nnc1SCC(=O)Nc1nccs1 | 2.9% |
| CC(C)CC(=O)Nc1nnc(S(=O)(=O)N(C)c2ccc(Cl)cc2)s1 | -15.6% |
| Cc1ccc(/C=N/NC(=O)c2sccc2OCc2ccc(F)cc2)cc1 | 17.9% |
| CC(C)Cc1nc(N2CCOCC2)c(C#N)c2c1CCC2 | 469% (active) |
| Cc1cc(C)c(S(=O)(=O)NCC2CCC(C(=O)NCc3ccc4c(c3)OCO4)CC2)c(C)c1 (stereo not given) | 33.6% |
| COc1ccccc1CSc1ncc(-c2ccc([N+](=O)[O-])cc2)[nH]1 | 1260% (active) |
| CCOC(=O)c1cc(C(=O)Nc2ccc(S(=O)(=O)Nc3ccc(OC)cc3)cc2)nn1C | 1.95% |
| COc1ccccc1-c1nn(Cc2ccccc2)cc1C(=O)N1CCN(c2ncccn2)CC1 | -5.43% |
| C=C(Cl)COC(=O)C1C2C=CC(C2)C1C(=O)O (stereo not given) | 885% (active) |
| Cc1ccc(NC(=O)Nc2cccnc2)cc1 | -4.18% |
| O=C(CSCc1ccc(Cl)cc1)N1CCN(Cc2ccc3c(c2)OCO3)CC1 | 194% |
| CCOC(=O)c1c(S(=O)(=O)Nc2cccc(Cl)c2)c(C)n(C)c1C | -7.89% |
| O=C(CNC(=O)c1ccco1)NNC(=O)c1ccc(Br)cc1 | 19.3% |
| COc1cc(NC(=O)CN(C)S(=O)(=O)c2ccc3nc(C)sc3c2)cc(OC)c1 | -12.8% |
| Cc1nc2ccccc2n1C(=O)N1CCOCC1 | -12.1% |
| CN1CCN(C(=O)C2C3C=CC(C3)C2C(=O)O)CC1 (stereo not given) | 0.946% |
| O=C(c1ccc(N2CCOCC2)c([N+](=O)[O-])c1)N1CCN(c2ccccc2F)CC1 | -2.08% |
| COc1cccc(CNCc2ccc3c(c2)OCO3)c1 | -12.1% |

| Compound | growth rescue |
| --- | --- |
| Cc1nnc(NC(=O)Cn2c(=O)sc3ccccc32)s1 | 0.0426% |
| COCCn1c(C)cc(C(=O)CSc2nnc(C3CC3)n2C2CC2)c1C | 9.96% |
| O=C1C2N=NN(CC(=O)N3N=C(c4cccc5ccccc45)CC3c3ccccc3)C2C(=O)N1c1ccccc1 (stereo not given) | -6.23% |
| COCCCN1C(=O)c2ccc(C(=O)Nc3ccc(OC)cc3OC)cc2C1=O | 994% (active) |
| COc1ccc(N2CCN(C3CC(=O)N(c4ccc5c(c4)OCCO5)C3=O)CC2)cc1 (stereo not given) | 21.5% |
| CC(CNc1ccc([N+](=O)[O-])c2cccnc12)Nc1c([N+](=O)[O-])cc(C(F)(F)F)cc1[N+](=O)[O-] (stereo not given) | 469% |
| O=C(O)CCCCCCCCCC[n+]1ccccc1 | 17.1% |
| Cc1ccccc1NC(=O)C(C)OC(=O)CCC(=O)N(CC(C)C)c1c(N)n(CC(C)C)c(=O)[nH]c1=O (stereo not given) | -16.2% |
| CCCCNC(=O)CN1C(=O)NC(Cc2ccccc2)(Cc2ccccc2)C1=O | -4.3% |
| CC1CC(C)CN(c2ccc(S(=O)(=O)N3CCOCC3)cc2)C1 (stereo not given) | 18.2% |
| CC(=O)c1ccc(NC(=O)c2ccc(-n3cncn3)c([N+](=O)[O-])c2)cc1 | 62.2% |
| CCOc1cnc(-c2c(-c3ccccc3Cl)noc2C)o1 | 675% (active) |
| CNC(=O)/C(C#N)=C/c1c(F)cccc1Cl | -36.4% |
| COc1ccc(CCNC(=O)/C(C#N)=C2\N=C(NC(=O)c3cccs3)c3ccccc32)cc1 | -22.6% |
| O=C(NCc1ccccc1Cl)c1ccc2c(=O)n(CC3CCCO3)c(=S)[nH]c2c1 (stereo not given) | -7.73% |
| Cc1cn(C)c(=O)n(C)c1=O | 274% |
| COC(=O)c1c(C)cc(O)c(C)c1O | 2.55% |
| O=C(COc1ccc([N+](=O)[O-])cc1Cl)Nn1cnnc1 | 88.2% |
| Cc1ccc(OCC(=O)NC(C)c2ccccc2)cc1C (stereo not given) | -6.93% |
| Cc1cc(=O)n2nc(N3CCCC(C(=O)NCc4ccc(Cl)cc4)C3)sc2n1 (stereo not given) | 7.79% |
| COc1cccc(NC(=O)COc2cccnc2[N+](=O)[O-])c1 | 8.97% |
| O=C(CCNC(=O)c1ccc(Cl)cc1)NC1CCCc2ccccc21 (stereo not given) | 118% |
| Cc1sc2nc(CSCC(=O)NC3CCCCC3)[nH]c(=O)c2c1C | 345% (active) |

From PubChem BioAssay AID2716 (Broad Institute, 2010)
